For orientation: AC50 means the concentration at which the activity in the assay is half-maximal.

Results filed as inconclusive are left out. Calls of active or inactive are those of the source. Rule for the calls: active = hit-call score of the fitted dose curve at least 0.9, where 1 is the maximum; inconclusive = response in the unintended direction; inactive = score below 0.9.

The target in one experiment is rat Constitutive Nitric Oxide Synthase (CNOS), Nos1 (gene 24598) (UniProt P29476). As to the kind of experiment: NVS_ENZ_rCNOS: NovaScreen (NVS) Enzymatic Assay for rat Constitutive Nitric Oxide Synthase (CNOS) (AID 2283236). As to the method: NVS_ENZ_rCNOS is a biochemical, single-readout assay that uses extracted gene-proteins from Rat brain membranes in a tissue-based cell-free assay. Measurements were taken 1 hour after chemical dosing in a 96-well plate.NVS_ENZ_rCNOS is one of one assay component(s) measured or calculated from the NVS_ENZ_rCNOS assay. It is designed to make measurements of enzyme activity, a form of enzyme reporter, as detected with scintillation counting signals by Filter-based radiodetection technology.Data from the assay component NVS_ENZ_rCNOS was analyzed into 1 assay endpoint. This assay endpoint, NVS_ENZ_rCNOS, was analyzed in the positive analysis fitting direction relative to DMSO as the negative control and baseline of activity. Using a type of enzyme reporter, loss-of-signal activity can be used to understand changes in the enzymatic activity as they relate to the gene Nos1. Furthermore, this assay endpoint can be referred to as a primary readout, because this assay has produced multiple assay endpoints where this one serves a enzymatic activity function. To generalize the intended target to other relatable targets, this assay endpoint is annotated to the oxidoreductase intended target family, where the subfamily is nitric oxide synthase.
Chain of rat Constitutive Nitric Oxide Synthase (CNOS), Nos1 (gene 24598) (P29476 whole entry, looked up): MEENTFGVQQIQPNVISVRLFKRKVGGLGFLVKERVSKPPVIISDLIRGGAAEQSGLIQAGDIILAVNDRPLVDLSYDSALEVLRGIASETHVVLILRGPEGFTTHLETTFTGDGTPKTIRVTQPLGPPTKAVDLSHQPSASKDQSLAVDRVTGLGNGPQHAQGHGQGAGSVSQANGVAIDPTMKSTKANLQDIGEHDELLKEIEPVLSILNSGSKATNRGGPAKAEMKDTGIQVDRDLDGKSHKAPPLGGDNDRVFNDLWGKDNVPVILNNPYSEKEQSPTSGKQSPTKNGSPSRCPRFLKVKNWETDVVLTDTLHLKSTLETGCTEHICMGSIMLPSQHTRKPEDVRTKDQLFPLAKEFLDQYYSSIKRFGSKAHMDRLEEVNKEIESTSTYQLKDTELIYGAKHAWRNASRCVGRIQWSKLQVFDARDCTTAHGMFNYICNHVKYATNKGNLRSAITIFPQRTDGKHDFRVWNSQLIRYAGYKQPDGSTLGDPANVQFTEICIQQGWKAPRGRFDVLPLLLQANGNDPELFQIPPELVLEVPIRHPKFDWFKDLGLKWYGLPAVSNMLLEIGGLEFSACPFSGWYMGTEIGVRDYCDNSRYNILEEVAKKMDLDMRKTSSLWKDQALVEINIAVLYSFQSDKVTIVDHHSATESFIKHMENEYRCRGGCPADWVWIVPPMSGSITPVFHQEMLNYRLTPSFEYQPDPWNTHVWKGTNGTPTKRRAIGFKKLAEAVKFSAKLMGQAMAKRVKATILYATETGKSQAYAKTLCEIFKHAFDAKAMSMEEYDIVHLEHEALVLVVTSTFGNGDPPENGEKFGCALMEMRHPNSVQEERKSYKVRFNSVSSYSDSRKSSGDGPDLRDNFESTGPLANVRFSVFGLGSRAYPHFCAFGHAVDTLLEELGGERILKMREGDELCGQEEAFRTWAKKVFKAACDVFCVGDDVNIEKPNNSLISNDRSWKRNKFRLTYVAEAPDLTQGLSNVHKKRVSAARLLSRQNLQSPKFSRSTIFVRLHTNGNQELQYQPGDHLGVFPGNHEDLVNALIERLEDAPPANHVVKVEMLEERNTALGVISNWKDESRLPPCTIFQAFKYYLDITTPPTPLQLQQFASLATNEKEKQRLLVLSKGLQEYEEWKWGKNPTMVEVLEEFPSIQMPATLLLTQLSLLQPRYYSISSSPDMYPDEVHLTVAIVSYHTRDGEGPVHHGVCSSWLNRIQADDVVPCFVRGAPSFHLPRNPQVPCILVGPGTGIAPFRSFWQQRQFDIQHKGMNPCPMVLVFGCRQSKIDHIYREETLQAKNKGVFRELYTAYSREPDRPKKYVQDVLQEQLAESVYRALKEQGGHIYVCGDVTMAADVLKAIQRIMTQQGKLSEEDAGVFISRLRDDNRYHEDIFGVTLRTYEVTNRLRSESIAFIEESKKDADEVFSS
Binding assays used specific radioligands (tritiated, iodinated) with non-radioactive competitive displacement ligands in agonist or antagonist protocols (as indicated) and various reference compounds and inhibitors to titrate specific binding to receptors and transporters. Most enzyme assays (CYPs, kinases, phosphatases, proteases, HDACs) used recombinant protein and specific substrates (fluorescence mostly, some colorimetric and radioactive) and inhibitors, followed by a biochemical separation of substrate and product. All assays for the biochemical HTS were initially run in duplicate at a single concentration (10 uM for CYP450 assays and 25 uM for all others). Assay-chemical combinations meeting a pre-defined threshold (e.g., 30% inhibition and other criteria defined below) were then run in singleton concentration-response format with maximum concentration of 20 uM for CYPs and 50 uM for all others. Each assay was run with positive and negative controls, and concurrent controls on every plate. The follow-up (secondary) screen tested active chemical-pairs in concentration series, as well as a few additional assays not tested in the primary screen, some selected negative inactives, and several cases re-run in the concentration series for confirmatory purposes.
Regarding `Cc1cc(=O)[nH]c(=S)[nH]1`, the AC50 was 6.64 µM (active).

Turning to `COc1ccc(C)cc1N`, the AC50 is 7.8 µM (active).

Regarding `COc1cc(S(=O)(=O)O)c(C)cc1N=Nc1c(O)ccc2cc(S(=O)(=O)O)ccc12`, the call was inactive.

In the case of `COc1cc(C=O)ccc1O`, the molecule was called inactive.

For `CCCCC(CC)COC(=O)CC(C(=O)OCC(CC)CCCC)S(=O)(=O)O` (configuration not stated), the molecule was called inactive.

`FC(F)(F)C(F)(F)C(F)(F)C(F)(F)C(F)(F)C(F)(F)CCI`: the outcome was inactive.

With `Nc1ccc2c(c1)C(=O)c1ccccc1C2=O`, the call was inactive.

As for `CC(C)c1ccc(C(=O)N=C(N)N)cc1S(C)(=O)=O`, the result was inactive.

For `CCOc1ccc2c(c1)C(C)=CC(C)(C)N2`, the call was inactive.

The target of a further experiment is sheep Cyclooxygenase-1 (Cox1), PTGS1 (gene 443551) (UniProt P05979). The experiment in a line: NVS_ENZ_oCOX1: NovaScreen (NVS) Enzymatic Assay for sheep Cyclooxygenase-1 (Cox1) (AID 2283239).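 Note: actives reduce cyclooxygenase activity so potencies are for inhibitors.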 In short, it runs like this: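 Ovine seminal vesicle extract; absorbance (colorimetric) enzyme read-out at 0.66 h post-dose. Primary: single conc 25 uM, duplicate. Follow-up: concentration series on actives. Activity = signal loss vs DMSO baseline.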
Chain of sheep Cyclooxygenase-1 (Cox1), PTGS1 (gene 443551) (P05979 whole entry, looked up): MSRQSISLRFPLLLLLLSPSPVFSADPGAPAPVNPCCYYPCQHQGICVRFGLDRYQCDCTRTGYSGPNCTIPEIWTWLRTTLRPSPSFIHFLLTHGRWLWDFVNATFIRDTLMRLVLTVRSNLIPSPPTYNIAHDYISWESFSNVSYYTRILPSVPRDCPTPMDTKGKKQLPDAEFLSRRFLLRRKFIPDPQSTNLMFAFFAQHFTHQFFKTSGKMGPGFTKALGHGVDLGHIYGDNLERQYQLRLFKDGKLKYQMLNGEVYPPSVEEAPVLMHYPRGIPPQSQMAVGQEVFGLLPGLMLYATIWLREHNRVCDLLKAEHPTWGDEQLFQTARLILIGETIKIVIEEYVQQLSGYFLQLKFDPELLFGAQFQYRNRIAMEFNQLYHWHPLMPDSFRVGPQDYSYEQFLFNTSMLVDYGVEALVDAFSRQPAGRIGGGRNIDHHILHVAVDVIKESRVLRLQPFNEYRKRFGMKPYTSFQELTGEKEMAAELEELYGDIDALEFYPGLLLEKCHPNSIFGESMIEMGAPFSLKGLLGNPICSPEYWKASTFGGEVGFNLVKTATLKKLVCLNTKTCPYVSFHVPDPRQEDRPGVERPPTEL
Regarding `CCCCCCC(=O)OCC`, the molecule was called inactive.

For `CC(=O)OC/C=C(\C)CCC=C(C)C`, the AC50 is 8.78 µM (active).

On to `COc1ccc(C)cc1N`, for which the AC50 was 10.7 µM (active).

On to `Nc1nc(N)c2nc(CNc3ccc(C(=O)N[C@@H](CCC(=O)O)C(=O)O)cc3)cnc2n1`, for which the AC50 is 1.66 µM (active).

With `Nc1ccccc1N`, the call was inactive.

On to `CCCCC(CC)COC(=O)CC(C(=O)OCC(CC)CCCC)S(=O)(=O)O` (configuration not stated), for which the AC50 was 6.53 µM (active).

As for `CC1=C(/C=C/C(C)=C/C=C/C(C)=C/CO)C(C)(C)CCC1`, the AC50 is 17.9 µM (active).

As for `CC=Cc1ccc(O)c(OC)c1`, the call was inactive.

Consider `CCOC(=O)C(C)(C)Oc1ccc(Cl)cc1`, for which the molecule was classed as inactive.

`CC(=O)Oc1ccccc1C(=O)O`: the molecule was called inactive.

Consider `COc1cc(-c2nc(NC(=O)c3cc4cc(C)cc(C)c4n3CC(=O)O)sc2CCC2CCCCC2)c(OC)cc1Cl`, for which the AC50 was 4 µM (active).

Regarding `O=[N+]([O-])C(CO)(CO)CO`, the molecule was classed as inactive.

As to `Cc1ccc(Cl)cc1`, the molecule was called inactive.

The values are drawn from PubChem BioAssay (EPA / NIEHS).
